Assay in all cases: DAPPL (digital affinity profiling via proximity ligation, sequencing); 10 mM Tris-HCl pH 7.5, 50 mM NaCl, 1 mM DTT, 4% glycerol, room temperature, 30 min; GST-TFs on glutathione beads, 16-mer random dsDNA library, 0.1% formaldehyde crosslink after washing; high values mean tight binding
Common to all, as to details: protein: recombinant; tags: N-terminal GST; dsDNA, one strand shown

One assay addresses T1, ERF (Homo sapiens, UniProt P50548 1-548).
T1 sequence: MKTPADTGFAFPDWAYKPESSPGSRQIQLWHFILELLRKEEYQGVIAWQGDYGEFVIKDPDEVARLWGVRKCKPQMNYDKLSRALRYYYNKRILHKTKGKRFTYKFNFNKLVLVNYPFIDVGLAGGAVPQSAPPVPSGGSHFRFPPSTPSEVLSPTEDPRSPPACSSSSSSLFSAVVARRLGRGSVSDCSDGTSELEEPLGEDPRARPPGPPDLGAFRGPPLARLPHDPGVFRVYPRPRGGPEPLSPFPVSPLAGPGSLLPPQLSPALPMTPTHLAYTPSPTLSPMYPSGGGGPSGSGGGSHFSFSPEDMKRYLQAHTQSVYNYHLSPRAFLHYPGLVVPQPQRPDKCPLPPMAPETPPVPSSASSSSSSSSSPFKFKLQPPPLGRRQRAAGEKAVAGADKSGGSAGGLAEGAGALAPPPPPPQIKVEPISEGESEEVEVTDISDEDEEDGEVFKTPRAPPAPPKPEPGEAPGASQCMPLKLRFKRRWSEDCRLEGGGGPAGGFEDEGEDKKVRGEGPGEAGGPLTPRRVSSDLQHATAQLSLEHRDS
Summed up:
(§1)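 Each value of binding signal is a hexamer's read frequency for a factor divided by the same hexamer's frequency in the tag-only sample. Barcoded, bead-captured GST fusions of human transcription factors made in yeast were pooled with that sample and incubated with 200 nmole of a random double-stranded 16-mer DNA library in Tris/NaCl/DTT/glycerol buffer at room temperature for 30 min. Washing, 0.1% formaldehyde crosslinking, proximity ligation, PCR and Illumina NextSeq500 sequencing followed.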

In a further assay the target is T2, ETV3L (Homo sapiens, UniProt Q6ZN32 1-361).
T2 sequence: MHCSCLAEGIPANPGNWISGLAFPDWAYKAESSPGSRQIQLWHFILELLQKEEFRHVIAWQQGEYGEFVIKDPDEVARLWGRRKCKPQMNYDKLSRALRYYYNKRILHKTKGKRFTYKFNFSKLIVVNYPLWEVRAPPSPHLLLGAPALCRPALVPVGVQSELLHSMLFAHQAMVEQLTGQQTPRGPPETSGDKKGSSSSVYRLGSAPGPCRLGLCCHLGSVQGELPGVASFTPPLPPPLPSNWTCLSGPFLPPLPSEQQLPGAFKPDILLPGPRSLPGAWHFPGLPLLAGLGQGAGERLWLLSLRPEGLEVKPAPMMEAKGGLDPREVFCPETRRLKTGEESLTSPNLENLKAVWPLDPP
The essentials:
as §1

In the next assay the target is T3, ETS2 (Homo sapiens, UniProt P15036 1-469).
T3 sequence: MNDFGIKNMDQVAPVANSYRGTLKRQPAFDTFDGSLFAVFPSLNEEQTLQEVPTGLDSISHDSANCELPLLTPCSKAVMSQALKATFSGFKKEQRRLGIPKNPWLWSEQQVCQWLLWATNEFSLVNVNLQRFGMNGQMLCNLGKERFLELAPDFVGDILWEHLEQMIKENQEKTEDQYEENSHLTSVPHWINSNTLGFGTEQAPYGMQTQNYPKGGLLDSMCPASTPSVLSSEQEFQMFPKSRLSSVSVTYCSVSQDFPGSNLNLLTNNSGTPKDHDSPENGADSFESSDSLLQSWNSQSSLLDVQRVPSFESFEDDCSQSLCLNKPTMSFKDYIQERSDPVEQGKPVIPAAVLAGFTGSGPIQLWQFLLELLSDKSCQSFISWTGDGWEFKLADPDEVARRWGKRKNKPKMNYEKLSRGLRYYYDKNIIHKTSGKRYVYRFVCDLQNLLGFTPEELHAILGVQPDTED
The essentials: as §1

The target of another assay is T4, SPDEF (Homo sapiens, UniProt O95238 1-335).
T4 sequence: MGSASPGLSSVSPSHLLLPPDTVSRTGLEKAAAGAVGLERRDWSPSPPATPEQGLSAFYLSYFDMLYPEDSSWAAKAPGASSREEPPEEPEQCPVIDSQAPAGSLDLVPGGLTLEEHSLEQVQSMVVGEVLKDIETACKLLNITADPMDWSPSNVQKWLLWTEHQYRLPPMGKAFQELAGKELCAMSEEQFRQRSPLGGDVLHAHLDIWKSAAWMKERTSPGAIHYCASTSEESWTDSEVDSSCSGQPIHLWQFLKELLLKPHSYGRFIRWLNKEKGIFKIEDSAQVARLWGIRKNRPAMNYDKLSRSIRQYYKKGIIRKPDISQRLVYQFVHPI
The essentials:
as §1

A further assay addresses T5, ETV7 (Homo sapiens, UniProt Q9Y603 1-341).
T5 sequence: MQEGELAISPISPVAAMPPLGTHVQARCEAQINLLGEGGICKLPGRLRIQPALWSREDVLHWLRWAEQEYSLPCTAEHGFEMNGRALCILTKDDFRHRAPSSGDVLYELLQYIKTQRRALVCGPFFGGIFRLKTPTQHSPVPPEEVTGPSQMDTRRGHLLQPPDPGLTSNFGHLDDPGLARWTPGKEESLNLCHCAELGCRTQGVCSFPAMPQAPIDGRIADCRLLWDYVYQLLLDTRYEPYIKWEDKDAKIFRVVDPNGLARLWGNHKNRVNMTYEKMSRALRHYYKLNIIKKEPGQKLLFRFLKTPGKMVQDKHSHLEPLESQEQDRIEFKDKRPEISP
The essentials:
as §1

Another assay has as its target T6, ELF5 (Homo sapiens, UniProt Q9UKW6-2 1-255).
T6 sequence: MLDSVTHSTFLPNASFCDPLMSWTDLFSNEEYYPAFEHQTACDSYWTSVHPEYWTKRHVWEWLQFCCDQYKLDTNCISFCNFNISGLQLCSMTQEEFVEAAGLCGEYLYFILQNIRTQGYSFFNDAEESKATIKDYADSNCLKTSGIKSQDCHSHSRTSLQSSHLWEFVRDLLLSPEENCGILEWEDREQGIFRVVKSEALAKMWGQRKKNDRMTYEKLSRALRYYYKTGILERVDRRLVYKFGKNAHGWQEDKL
Summed up:
as §1

Another assay deals with T7, ETV3 (Homo sapiens, UniProt P41162-2 1-143).
T7 sequence: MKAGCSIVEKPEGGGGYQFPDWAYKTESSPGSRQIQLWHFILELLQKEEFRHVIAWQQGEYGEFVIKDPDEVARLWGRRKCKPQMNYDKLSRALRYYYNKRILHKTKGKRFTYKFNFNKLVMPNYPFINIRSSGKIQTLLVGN
The essentials: as §1

Another assay deals with ETV6 (Homo sapiens, UniProt P41212 1-452). The essentials: as §1
Sequence of ETV6 (P41212 whole entry): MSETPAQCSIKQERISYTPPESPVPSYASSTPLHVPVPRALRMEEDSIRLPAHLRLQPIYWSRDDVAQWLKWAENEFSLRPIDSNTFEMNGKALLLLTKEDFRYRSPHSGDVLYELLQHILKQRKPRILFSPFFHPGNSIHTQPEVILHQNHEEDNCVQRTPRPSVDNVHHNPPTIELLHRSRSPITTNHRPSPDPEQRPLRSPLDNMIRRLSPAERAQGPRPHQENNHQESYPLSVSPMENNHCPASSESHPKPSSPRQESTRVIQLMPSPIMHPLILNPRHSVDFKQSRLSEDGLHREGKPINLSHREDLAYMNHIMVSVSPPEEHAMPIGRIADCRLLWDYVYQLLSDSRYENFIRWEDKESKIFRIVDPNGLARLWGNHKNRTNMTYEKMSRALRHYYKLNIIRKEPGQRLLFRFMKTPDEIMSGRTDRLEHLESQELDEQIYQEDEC

Turning to GCTCAT, the binding signal with ERF was 1.31 fold enrichment (6-mer frequency, TF over GST control); with ETV3L, 1.19 fold enrichment (6-mer frequency, TF over GST control); in the assay with ETS2, 1.26 fold enrichment (6-mer frequency, TF over GST control); with SPDEF, 1.12 fold enrichment (6-mer frequency, TF over GST control); with ETV7, 1.23 fold enrichment (6-mer frequency, TF over GST control); with ELF5 it was 1.19 fold enrichment (6-mer frequency, TF over GST control). Further, the binding signal in the assay with ETV3 is 1.15 fold enrichment (6-mer frequency, TF over GST control); with ETV6 it was 1.21 fold enrichment (6-mer frequency, TF over GST control).

Take GGAACT: the binding signal was 1.48 fold enrichment (6-mer frequency, TF over GST control) in the assay with ERF; 1.71 fold enrichment (6-mer frequency, TF over GST control) in the assay with ETV3L; 1.88 fold enrichment (6-mer frequency, TF over GST control) with ETS2; 1.94 fold enrichment (6-mer frequency, TF over GST control) in the assay with SPDEF; 1.56 fold enrichment (6-mer frequency, TF over GST control) with ETV7; 2.25 fold enrichment (6-mer frequency, TF over GST control) in the assay with ELF5. Moreover, the binding signal with ETV3 was 1.93 fold enrichment (6-mer frequency, TF over GST control); with ETV6, 1.84 fold enrichment (6-mer frequency, TF over GST control).

As for TAGCGG, the binding signal with ERF was 1.1 fold enrichment (6-mer frequency, TF over GST control); with ETV3L, 1.12 fold enrichment (6-mer frequency, TF over GST control); with ETS2 it was 1.13 fold enrichment (6-mer frequency, TF over GST control); with SPDEF, 1.1 fold enrichment (6-mer frequency, TF over GST control); with ETV7, 1.12 fold enrichment (6-mer frequency, TF over GST control); in the assay with ELF5, 1.12 fold enrichment (6-mer frequency, TF over GST control). Further, the binding signal in the assay with ETV3 was 1.09 fold enrichment (6-mer frequency, TF over GST control); with ETV6 it was 1.12 fold enrichment (6-mer frequency, TF over GST control).

Consider ACGCTG, for which the binding signal with ERF is 1.21 fold enrichment (6-mer frequency, TF over GST control); in the assay with ETV3L, 1.15 fold enrichment (6-mer frequency, TF over GST control); in the assay with ETS2, 1.06 fold enrichment (6-mer frequency, TF over GST control); with SPDEF it was 1.24 fold enrichment (6-mer frequency, TF over GST control); in the assay with ETV7 it was 1.16 fold enrichment (6-mer frequency, TF over GST control); with ELF5 it was 1.09 fold enrichment (6-mer frequency, TF over GST control). Moreover, the binding signal with ETV3 is 1.26 fold enrichment (6-mer frequency, TF over GST control); with ETV6 it was 1.09 fold enrichment (6-mer frequency, TF over GST control).

As for CCACAT, the binding signal was 1.28 fold enrichment (6-mer frequency, TF over GST control) with ERF; 1.15 fold enrichment (6-mer frequency, TF over GST control) with ETV3L; 1.2 fold enrichment (6-mer frequency, TF over GST control) with ETS2; 1.22 fold enrichment (6-mer frequency, TF over GST control) with SPDEF; 1.05 fold enrichment (6-mer frequency, TF over GST control) with ETV7; 1.15 fold enrichment (6-mer frequency, TF over GST control) with ELF5. The binding signal in the assay with ETV3 is 1.17 fold enrichment (6-mer frequency, TF over GST control); with ETV6 it was 1.2 fold enrichment (6-mer frequency, TF over GST control).

Turning to ACTCCC, the binding signal is 1.44 fold enrichment (6-mer frequency, TF over GST control) with ERF; 1.19 fold enrichment (6-mer frequency, TF over GST control) with ETV3L; 1.27 fold enrichment (6-mer frequency, TF over GST control) with ETS2; 1.32 fold enrichment (6-mer frequency, TF over GST control) with SPDEF; 1.31 fold enrichment (6-mer frequency, TF over GST control) with ETV7; 1.38 fold enrichment (6-mer frequency, TF over GST control) with ELF5. Besides, the binding signal is 1.47 fold enrichment (6-mer frequency, TF over GST control) in the assay with ETV3 and 1.47 fold enrichment (6-mer frequency, TF over GST control) with ETV6.

For the sequence TATGCA, the binding signal is 1.25 fold enrichment (6-mer frequency, TF over GST control) with ERF; 1.27 fold enrichment (6-mer frequency, TF over GST control) with ETV3L; 1.29 fold enrichment (6-mer frequency, TF over GST control) in the assay with ETS2; 1.36 fold enrichment (6-mer frequency, TF over GST control) in the assay with SPDEF; 1.18 fold enrichment (6-mer frequency, TF over GST control) with ETV7; 1.23 fold enrichment (6-mer frequency, TF over GST control) with ELF5. Further, the binding signal in the assay with ETV3 is 1.33 fold enrichment (6-mer frequency, TF over GST control); with ETV6, 1.15 fold enrichment (6-mer frequency, TF over GST control).

For the sequence TCTCGC, the binding signal with ERF is 1.75 fold enrichment (6-mer frequency, TF over GST control); with ETV3L, 1.81 fold enrichment (6-mer frequency, TF over GST control); with ETS2, 1.91 fold enrichment (6-mer frequency, TF over GST control); with SPDEF, 1.63 fold enrichment (6-mer frequency, TF over GST control); with ETV7, 1.68 fold enrichment (6-mer frequency, TF over GST control); with ELF5, 1.71 fold enrichment (6-mer frequency, TF over GST control). The binding signal was 1.79 fold enrichment (6-mer frequency, TF over GST control) with ETV3 and 1.62 fold enrichment (6-mer frequency, TF over GST control) with ETV6.

These data come from paper PMC7862700, “An all-to-all approach to the identification of sequence-specific readers for epigenetic DNA modifications on cytosine”.
